# Measurements from PubChem BioAssay (Tox21).
# Unmarked numbers belong to inactive results. Inconclusive results are not listed. A call without a number means that no potency is given here. Activity calls are given as the source filed them. Calls come from the whole dose curve; as a rule, active = well fitted curve in the direction sought with a large enough effect in the repeat runs; inconclusive = weak or mixed curves; inactive = no such curve, though single readings can be large; an effect the other way counts as inactive or inconclusive.
# Assays:
# [1] = Caspase-3/7 induction in HepG2 cells by small molecules, qHTS cell viability counter screen (AID 1346981); note: nearly all actives have a fitted effect of over 30% in size; note: potency is the fitted concentration of half-maximal effect
# Method in brief: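 Wild-type HepG2 cells (2,000/well) were allowed to settle for 5 hr at 37 C, 5% CO2, then dosed with compounds in DMSO by pin transfer. After 16 hr at 37 C, CellTiter-Fluor was added and fluorescence read 1 hr later.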
# [2] = biological target: Nuclear receptor subfamily 1 group I member 2 (Homo sapiens) (UniProt O75469); experiment: Human pregnane X receptor (PXR) small molecule agonists, qHTS assay (AID 1346982); note: nearly all actives have a fitted effect of over 35% in size; note: potency is the fitted concentration of half-maximal effect
# Chain of Nuclear receptor subfamily 1 group I member 2 (Homo sapiens) (O75469 whole entry, looked up): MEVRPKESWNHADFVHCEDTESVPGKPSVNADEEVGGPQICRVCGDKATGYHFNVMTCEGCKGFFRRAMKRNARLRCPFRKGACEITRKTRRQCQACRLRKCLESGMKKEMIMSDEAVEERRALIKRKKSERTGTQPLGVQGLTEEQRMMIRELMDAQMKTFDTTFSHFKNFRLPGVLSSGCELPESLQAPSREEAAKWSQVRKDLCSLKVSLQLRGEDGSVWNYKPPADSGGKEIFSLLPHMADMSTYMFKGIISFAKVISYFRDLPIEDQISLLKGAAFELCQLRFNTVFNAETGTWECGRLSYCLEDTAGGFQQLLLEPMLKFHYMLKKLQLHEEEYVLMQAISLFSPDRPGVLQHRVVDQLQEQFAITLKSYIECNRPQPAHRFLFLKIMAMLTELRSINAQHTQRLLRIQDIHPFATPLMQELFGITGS
# Method in brief: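 PXR-Luc HepG2 cells (CYP3A4 promoter-driven luciferase) were seeded in medium with 5% charcoal-stripped FBS, left 5 hr at 37 C, then exposed to compounds in DMSO for 24 hr. Luminescence was read after ONE-Glo addition.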
# [3] = biological target: Cytochrome P450 2D6 (Homo sapiens) (UniProt P10635); experiment: Cytochrome P450 Family 2 Subfamily D Member 6 (CYP2D6) small molecule antagonists: luciferase reporter qHTS assay (AID 1671196); note: nearly all actives have a fitted effect of over 50% in size; note: potency is the fitted concentration of half-maximal effect
# Chain of Cytochrome P450 2D6 (Homo sapiens) (P10635 whole entry, looked up): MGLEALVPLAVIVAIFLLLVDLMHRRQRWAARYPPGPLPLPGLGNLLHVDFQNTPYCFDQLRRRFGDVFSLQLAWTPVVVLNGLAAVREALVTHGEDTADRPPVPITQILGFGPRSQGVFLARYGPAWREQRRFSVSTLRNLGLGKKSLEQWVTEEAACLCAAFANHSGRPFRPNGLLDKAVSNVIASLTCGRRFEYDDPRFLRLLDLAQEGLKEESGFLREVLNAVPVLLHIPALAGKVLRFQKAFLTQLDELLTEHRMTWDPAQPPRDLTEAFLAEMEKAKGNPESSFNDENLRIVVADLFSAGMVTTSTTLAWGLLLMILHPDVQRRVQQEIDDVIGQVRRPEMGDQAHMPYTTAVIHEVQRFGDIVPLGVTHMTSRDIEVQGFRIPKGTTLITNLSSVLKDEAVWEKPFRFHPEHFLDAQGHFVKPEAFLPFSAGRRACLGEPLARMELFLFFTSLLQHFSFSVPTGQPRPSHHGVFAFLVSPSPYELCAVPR
# Method in brief: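 CYP2D6 enzyme–substrate mix was held with compound for 10 min at room temperature, then NADPH regeneration solution was added and the reaction ran 1 h at room temperature. Luciferin product was detected by luminescence after 20 min with detection reagent.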
# [4] = biological target: Cytochrome P450 2C19 (Homo sapiens) (UniProt P33261); experiment: Cytochrome P450 Family 2 Subfamily C Member 19 (CYP2C19) small molecule antagonists: luciferase reporter qHTS assay (AID 1671197); note: nearly all actives have a fitted effect of over 65% in size; note: potency is the fitted concentration of half-maximal effect
# Chain of Cytochrome P450 2C19 (Homo sapiens) (P33261 whole entry, looked up): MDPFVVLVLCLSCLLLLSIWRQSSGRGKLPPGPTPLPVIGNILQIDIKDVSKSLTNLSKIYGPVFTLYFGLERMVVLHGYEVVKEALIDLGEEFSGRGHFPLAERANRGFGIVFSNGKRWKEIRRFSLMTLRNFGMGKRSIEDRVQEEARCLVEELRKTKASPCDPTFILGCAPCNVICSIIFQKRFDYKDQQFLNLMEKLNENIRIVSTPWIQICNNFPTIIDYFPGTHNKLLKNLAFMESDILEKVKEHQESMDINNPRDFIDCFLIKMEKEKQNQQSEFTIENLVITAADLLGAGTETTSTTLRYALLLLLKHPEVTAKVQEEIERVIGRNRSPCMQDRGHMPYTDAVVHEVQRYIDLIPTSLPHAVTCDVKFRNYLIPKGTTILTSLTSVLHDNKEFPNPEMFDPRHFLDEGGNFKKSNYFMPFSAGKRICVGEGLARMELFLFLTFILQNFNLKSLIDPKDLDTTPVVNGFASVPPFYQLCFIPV
# Method in brief: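 Enzyme-substrate mix with proluciferin substrate (P450-Glo CYP2C19 system) preincubated with compounds 10 min at room temperature; NADPH regeneration solution added, 37C for 1 h; detection reagent stops reaction, luminescence read after 20 min. Ketoconazole positive control.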
# [5] = biological target: Cytochrome P450 2C9 (Homo sapiens) (UniProt P11712); experiment: Cytochrome P450 Family 2 Subfamily C Member 9 (CYP2C9) small molecule antagonists: luciferase reporter qHTS assay (AID 1671198); note: nearly all actives have a fitted effect of over 50% in size; note: potency is the fitted concentration of half-maximal effect
# Chain of Cytochrome P450 2C9 (Homo sapiens) (P11712 whole entry, looked up): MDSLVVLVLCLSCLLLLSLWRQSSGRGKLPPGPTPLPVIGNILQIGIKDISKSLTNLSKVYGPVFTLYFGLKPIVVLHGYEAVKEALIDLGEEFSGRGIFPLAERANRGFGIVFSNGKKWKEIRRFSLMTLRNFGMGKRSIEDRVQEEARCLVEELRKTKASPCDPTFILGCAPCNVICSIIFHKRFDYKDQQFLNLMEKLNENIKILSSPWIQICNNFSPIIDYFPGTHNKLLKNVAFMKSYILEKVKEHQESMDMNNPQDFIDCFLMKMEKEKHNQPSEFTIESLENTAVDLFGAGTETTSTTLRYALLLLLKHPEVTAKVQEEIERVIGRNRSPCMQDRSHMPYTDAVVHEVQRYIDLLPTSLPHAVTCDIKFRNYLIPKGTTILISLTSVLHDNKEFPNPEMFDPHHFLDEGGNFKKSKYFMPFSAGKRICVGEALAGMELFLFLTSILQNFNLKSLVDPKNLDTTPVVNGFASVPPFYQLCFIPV
# Method in brief: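 CYP2C9 activity was measured with a P450-Glo proluciferin substrate. Enzyme–substrate mix was held with compound for 10 min at room temperature, then NADPH regeneration solution was added for 1 h at 37C. Luciferin product was read as luminescence.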
# [6] = biological target: Cytochrome P450 1A2 (Homo sapiens) (UniProt P05177); experiment: Cytochrome P450 Family 1 Subfamily A Member 2 (CYP1A2) small molecule antagonists: luciferase reporter qHTS assay (AID 1671199); note: nearly all actives have a fitted effect of over 50% in size; note: potency is the fitted concentration of half-maximal effect
# Chain of Cytochrome P450 1A2 (Homo sapiens) (P05177 whole entry, looked up): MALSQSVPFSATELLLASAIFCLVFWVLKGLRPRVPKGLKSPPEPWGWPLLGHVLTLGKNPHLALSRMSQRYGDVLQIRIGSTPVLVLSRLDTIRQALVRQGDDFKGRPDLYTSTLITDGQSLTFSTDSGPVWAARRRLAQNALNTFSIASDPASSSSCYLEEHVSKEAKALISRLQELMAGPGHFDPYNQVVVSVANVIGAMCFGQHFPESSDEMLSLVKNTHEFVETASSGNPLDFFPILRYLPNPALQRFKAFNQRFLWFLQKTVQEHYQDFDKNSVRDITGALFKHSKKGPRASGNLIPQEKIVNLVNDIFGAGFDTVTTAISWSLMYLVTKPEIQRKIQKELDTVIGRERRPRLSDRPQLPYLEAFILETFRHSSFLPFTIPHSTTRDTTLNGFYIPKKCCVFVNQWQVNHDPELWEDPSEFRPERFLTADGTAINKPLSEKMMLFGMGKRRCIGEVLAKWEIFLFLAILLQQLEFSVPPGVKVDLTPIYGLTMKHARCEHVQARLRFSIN
# Method in brief: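 Human CYP1A2 activity measured with a P450-Glo proluciferin substrate; compounds in DMSO preincubated 10 min at room temperature with enzyme-substrate mix, then NADPH regeneration system added for 1 h. Luciferin detection reagent, 20 min, luminescence read.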
# [7] = biological target: Cytochrome P450 3A4 (Homo sapiens) (UniProt P08684); experiment: Cytochrome P450 Family 3 Subfamily A Member 4 (CYP3A4) small molecule antagonists: luciferase reporter qHTS assay (AID 1671201); note: nearly all actives have a fitted effect of over 50% in size; note: potency is the fitted concentration of half-maximal effect
# Chain of Cytochrome P450 3A4 (Homo sapiens) (P08684 whole entry, looked up): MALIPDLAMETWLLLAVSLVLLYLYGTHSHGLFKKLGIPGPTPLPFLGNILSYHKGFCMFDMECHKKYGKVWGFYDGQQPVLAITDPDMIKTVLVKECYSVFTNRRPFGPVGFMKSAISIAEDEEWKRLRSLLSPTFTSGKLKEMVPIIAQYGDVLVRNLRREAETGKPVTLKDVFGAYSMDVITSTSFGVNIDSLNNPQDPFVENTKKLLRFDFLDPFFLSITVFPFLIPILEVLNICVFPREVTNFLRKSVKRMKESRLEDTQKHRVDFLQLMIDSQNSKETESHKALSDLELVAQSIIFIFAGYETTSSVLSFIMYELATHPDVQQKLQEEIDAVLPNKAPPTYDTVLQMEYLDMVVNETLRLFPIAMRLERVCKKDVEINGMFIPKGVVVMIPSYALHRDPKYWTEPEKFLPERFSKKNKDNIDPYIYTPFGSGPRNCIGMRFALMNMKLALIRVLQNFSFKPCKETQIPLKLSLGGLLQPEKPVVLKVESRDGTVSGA
# Method in brief: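 Enzyme and proluciferin substrate are mixed with test chemicals for 10 min, then NADPH regeneration system drives turnover for 1 h at room temperature. A detection reagent halts the reaction; luminescence after 20 min gives relative activity.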
# [8] = biological target: Voltage-gated inwardly rectifying potassium channel KCNH2 (Homo sapiens) (UniProt Q12809); experiment: Human Ether-a-go-go-Related Gene (hERG) channel small molecule antagonists: fluorescence cell-based qHTS assay (AID 1671200)
# Chain of Voltage-gated inwardly rectifying potassium channel KCNH2 (Homo sapiens) (Q12809 whole entry, looked up): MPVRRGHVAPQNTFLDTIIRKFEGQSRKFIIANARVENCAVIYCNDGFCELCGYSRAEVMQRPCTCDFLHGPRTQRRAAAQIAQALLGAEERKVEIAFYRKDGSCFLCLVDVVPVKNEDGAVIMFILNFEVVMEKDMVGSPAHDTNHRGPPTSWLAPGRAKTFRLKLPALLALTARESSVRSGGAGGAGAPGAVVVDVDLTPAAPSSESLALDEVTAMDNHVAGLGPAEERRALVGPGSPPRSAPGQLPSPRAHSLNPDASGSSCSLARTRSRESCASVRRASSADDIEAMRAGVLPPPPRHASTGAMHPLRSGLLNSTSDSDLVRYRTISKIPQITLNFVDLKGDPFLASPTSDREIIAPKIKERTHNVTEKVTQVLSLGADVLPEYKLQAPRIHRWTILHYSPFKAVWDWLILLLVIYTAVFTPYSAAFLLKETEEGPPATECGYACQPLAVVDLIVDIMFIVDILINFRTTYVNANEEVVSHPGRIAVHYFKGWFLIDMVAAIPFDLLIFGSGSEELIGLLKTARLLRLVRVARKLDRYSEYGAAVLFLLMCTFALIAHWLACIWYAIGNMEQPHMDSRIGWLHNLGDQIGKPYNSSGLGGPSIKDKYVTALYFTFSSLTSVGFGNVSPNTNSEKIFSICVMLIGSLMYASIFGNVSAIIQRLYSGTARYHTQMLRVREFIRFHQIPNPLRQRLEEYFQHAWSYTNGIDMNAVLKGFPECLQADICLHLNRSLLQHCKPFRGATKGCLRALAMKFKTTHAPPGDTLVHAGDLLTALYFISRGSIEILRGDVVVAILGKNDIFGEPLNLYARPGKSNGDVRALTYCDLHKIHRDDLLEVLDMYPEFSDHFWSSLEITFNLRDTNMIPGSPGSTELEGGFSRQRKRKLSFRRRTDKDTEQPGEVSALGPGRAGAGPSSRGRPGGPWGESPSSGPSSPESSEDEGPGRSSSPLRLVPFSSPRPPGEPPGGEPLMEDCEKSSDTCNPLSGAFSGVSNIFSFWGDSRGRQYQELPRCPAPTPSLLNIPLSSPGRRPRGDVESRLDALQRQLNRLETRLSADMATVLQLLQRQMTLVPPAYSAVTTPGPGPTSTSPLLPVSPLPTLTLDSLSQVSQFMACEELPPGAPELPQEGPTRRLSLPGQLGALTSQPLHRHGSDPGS
# Method in brief: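 First, 1000 cells per well are seeded and cultured overnight at 37 C. Next, FluxOR II dye is loaded for 1 h at room temperature, protected from light. After 10 more minutes, stimulus is added and fluorescence is read.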
# [9] = biological target: Nuclear receptor subfamily 1 group I member 2 (Rattus norvegicus) (UniProt Q9R1A7); experiment: Rat pregnane X receptor (rPXR) activation by small molecules, qHTS assay (AID 1346983); settings: rPXR luciferase reporter cells, One-Glo luminescence, 24 h; max activation: hits give high values; note: nearly all actives have a fitted effect of over 20% in size
# Chain of Nuclear receptor subfamily 1 group I member 2 (Rattus norvegicus) (Q9R1A7 whole entry, looked up): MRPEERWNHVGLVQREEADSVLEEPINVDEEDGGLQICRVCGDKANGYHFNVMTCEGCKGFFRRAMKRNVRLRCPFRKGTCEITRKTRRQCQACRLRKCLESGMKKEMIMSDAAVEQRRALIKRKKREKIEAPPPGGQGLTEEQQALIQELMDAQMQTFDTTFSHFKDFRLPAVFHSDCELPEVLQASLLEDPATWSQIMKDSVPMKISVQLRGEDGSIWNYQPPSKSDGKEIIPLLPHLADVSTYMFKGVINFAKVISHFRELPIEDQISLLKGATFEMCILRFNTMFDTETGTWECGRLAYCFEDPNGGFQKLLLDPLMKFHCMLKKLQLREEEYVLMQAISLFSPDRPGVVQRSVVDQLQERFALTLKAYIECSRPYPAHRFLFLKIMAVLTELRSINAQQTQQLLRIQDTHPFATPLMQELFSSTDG
# Method in brief: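 Cell-based rPXR luciferase reporter assay, 2,000 cells per well, rested 5hr at 37 C before compound addition in DMSO, then 24 hr at 37 C. One-Glo reagent was added and luminescence read after 30 min at room temperature.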
# [10] = biological target: Nuclear receptor subfamily 1 group I member 2 (Homo sapiens) (UniProt O75469); experiment: CYP3A4 induction through human pregnane X receptor (PXR) by small molecules, qHTS assay (AID 1346984); note: nearly all actives have a fitted effect of over 40% in size
# Method in brief: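 DPX-2 cells (HepG2 co-transfected with PXR and CYP3A4 promoter-luciferase) treated with compounds 24 h at 37C; luciferin-IPA CYP3A4 substrate 3uM final added for 3 h, then One-Glo; luminescence read. qHTS format.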
# [11] = Caspase-3/7 induction in CHO-K1 cells by small molecules, qHTS assay (AID 1346980); note: nearly all actives have a fitted effect of over 15% in size
# Method in brief: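 Wild-type cells were seeded at 1,500 per well and settled 5 hr at 37 C, 5% CO2, then exposed to DMSO-dissolved compounds for 17 hr. Caspase-Glo 3/7 reagent was added, and luminescence was read after 30min at room temperature.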
Structure (SMILES),Potency [1],Potency [2],Potency [3],Potency [4],Potency [5],Potency [6],Potency [7],Potency [8],max activation [9] [%],Potency [10],Potency [11]
c1ccc(-c2ccccc2-c2ccccc2)cc1,inactive,61.1 µM (active),inactive,20 µM (active),22.4 µM (active),3.17 µM (active),inactive,,,,
COC(=O)c1ccc([N+](=O)[O-])cc1,inactive,inactive,,inactive,inactive,17.8 µM (active),inactive,inactive,,,
[Cl][Eu]([Cl])[Cl],inactive,inactive,inactive,inactive,inactive,inactive,inactive,inactive,,,
O=C(NCc1ncc(C(F)(F)F)cc1Cl)c1c(Cl)cccc1Cl,inactive,1.22 µM (active),2.83 µM (active),,inactive,31.7 µM (active),8.94 µM (active),inactive,,,
CCOC(=O)[C@H](C)O,inactive,inactive,,inactive,inactive,inactive,inactive,inactive,,,
CCOC(=O)OC(=O)OCC,inactive,inactive,inactive,inactive,inactive,inactive,inactive,,,,
CC1CCC(C(C)(C)O)CC1 (stereo not given),inactive,inactive,,,inactive,inactive,inactive,inactive,,,
CCC(C)(C)c1ccc(CC(C)CN2C[C@@H](C)O[C@@H](C)C2)cc1 (stereo not given in full),inactive,inactive,6.92 µM (active),,27.5 µM (active),,inactive,,-0.729,inactive,
CCCCCCCC/C=C\CCCCCCCC(=O)N(CCO)CCO,,60.9 µM (active),,19.9 µM (active),14.1 µM (active),,15.8 µM (active),,,,inactive
CCN(CC)c1ccc(N=Nc2ccccc2)cc1,27.3 µM (active),1.37 µM (active),,20 µM (active),10 µM (active),11.2 µM (active),,inactive,,,
C=CCc1cc(S(=O)(=O)c2ccc(O)c(CC=C)c2)ccc1O,,,,2.24 µM (active),0.502 µM (active),,28.3 µM (active),inactive,,,inactive
NCc1ccco1,inactive,inactive,,inactive,inactive,inactive,inactive,,,,
CCc1cccc(C)c1N(C(=O)C(=O)O)C(C)COC (stereo not given),,inactive,,inactive,,inactive,inactive,inactive,,,inactive
Clc1ccc2c(Cl)ccnc2c1,inactive,inactive,inactive,inactive,inactive,5.64 µM (active),inactive,inactive,,,
CCOC(=O)[C@H](O)[C@@H](O)C(=O)OCC,inactive,inactive,,inactive,inactive,,inactive,inactive,,,
Nc1ccc(Cl)c([N+](=O)[O-])c1,inactive,,inactive,inactive,,31.7 µM (active),inactive,,,,
N#Cc1nc(Cl)c(Cl)c(Cl)c1Cl,43.3 µM (active),9.69 µM (active),inactive,,79.6 µM (active),5.03 µM (active),inactive,,,,
CC(C)c1ccc2sc3ccccc3c(=O)c2c1,inactive,17.2 µM (active),28.3 µM (active),7.96 µM (active),11.2 µM (active),7.1 µM (active),inactive,inactive,,,
CCCCCc1ccc(O)cc1,,,,22.4 µM (active),63.3 µM (active),63.3 µM (active),inactive,inactive,,,inactive
O=S(=O)(c1ccc(OCc2ccccc2)cc1)c1ccccc1O,,61.1 µM (active),,,39.9 µM (active),,inactive,inactive,,,inactive
Cn1c(=O)[nH]c2ncn(C)c2c1=O,inactive,inactive,inactive,,inactive,inactive,inactive,inactive,,,
